# Test results published in PubChem BioAssay (Tox21).
# Values joined by “and” are separate entries in the source; they are usually repeats but may differ in a detail not shown here. Equal entries are not always repeated. Unmarked numbers belong to inactive results. Results filed as inconclusive are left out. Where a call stands in place of a potency, no number is given. Active and inactive are the calls of the source. Unless noted, calls follow the shape of the full dose curve.
# Columns and labels:
# [1] = molecular target: Gonadotropin-releasing hormone receptor (Homo sapiens) (UniProt P30968); assay: Human gonadotropin-releasing hormone receptor (GnRHR) small molecule agonists, calcium flux assay in GnRHR-HEK293 cells (AID 1920063); also: nearly all actives have a fitted effect of over 35% in size; also: potency is read from the fitted curve at half-maximal effect
# Chain of Gonadotropin-releasing hormone receptor (Homo sapiens) (P30968 whole entry, looked up): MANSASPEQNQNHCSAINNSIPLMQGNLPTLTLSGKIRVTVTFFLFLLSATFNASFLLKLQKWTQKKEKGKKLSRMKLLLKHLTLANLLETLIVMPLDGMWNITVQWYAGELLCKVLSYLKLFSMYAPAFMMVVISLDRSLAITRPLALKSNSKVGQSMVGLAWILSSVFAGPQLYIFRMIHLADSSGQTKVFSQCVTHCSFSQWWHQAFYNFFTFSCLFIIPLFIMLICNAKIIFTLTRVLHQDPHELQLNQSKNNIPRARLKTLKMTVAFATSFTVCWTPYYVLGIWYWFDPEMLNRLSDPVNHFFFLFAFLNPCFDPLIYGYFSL
# Procedure, shortened: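 Calcium flux, agonist mode, human GnRHR stably integrated in HEK293; dye 1 h at 37 C before compound; Ex/Em=480/540 kinetic read, 3 min; 15 concentrations, triplicate.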
# [2] = molecular target: KiSS-1 receptor (Homo sapiens) (UniProt Q969F8); assay: Human kisspeptin (KISS1R) small molecule agonists, calcium flux assay in KISS1R-HEK293 cells (AID 1920064; active = well fitted activation curve with a large enough effect in the repeat runs; also: potency is read from the fitted curve at half-maximal effect)
# Chain of KiSS-1 receptor (Homo sapiens) (Q969F8 whole entry, looked up): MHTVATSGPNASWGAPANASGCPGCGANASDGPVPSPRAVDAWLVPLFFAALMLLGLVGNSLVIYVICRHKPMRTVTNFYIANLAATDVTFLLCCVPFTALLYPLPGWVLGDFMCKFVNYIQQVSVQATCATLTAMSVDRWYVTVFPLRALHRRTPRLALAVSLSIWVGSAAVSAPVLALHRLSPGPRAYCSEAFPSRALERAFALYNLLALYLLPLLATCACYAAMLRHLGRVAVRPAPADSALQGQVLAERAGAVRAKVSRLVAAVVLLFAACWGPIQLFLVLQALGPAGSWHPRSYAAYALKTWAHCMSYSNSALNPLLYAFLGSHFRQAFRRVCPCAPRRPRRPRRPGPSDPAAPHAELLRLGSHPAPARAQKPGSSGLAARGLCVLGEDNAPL
# Procedure, shortened: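 Triplicate 15-concentration series were applied to dye-loaded human KISS1R HEK293 cells, and agonist-evoked calcium fluorescence was captured for 3 min.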
# [3] = G protein-coupled receptor (GPCR) small molecule agonists, calcium flux assay: HEK293 wild type cell line counter screen (AID 1920065); also: potency is read from the fitted curve at half-maximal effect
# Procedure, shortened: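 Non-specific calcium responders were flagged by adding DMSO-dissolved compounds to dye-loaded cells and reading 480/540 nm fluorescence each second for 3 min; ATP served as positive control.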
# [4] = p53 small molecule agonists, cell-based qHTS assay with human liver microsomes (AID 1963577);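 also: p53 response element beta-lactamase reporter cells with liver microsomes plus NADPH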
# Procedure, shortened: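 Metabolically competent format: test substances, human liver microsomes and NADPH (both 0.5 mg/mL final) incubated with p53RE-bla cells 16 h at 37 C. Beta-lactamase reporter signal then quantified by fluorescence.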
# [5] = p53 small molecule agonists, cell-based qHTS assay with rat liver microsomes (AID 1963578)
# Procedure, shortened: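 Each plate received p53RE-bla cells, then compound, then rat liver microsomes and NADPH (both 0.5 mg/mL final). Plates were held 16 h at 37 C, and beta-lactamase activity was detected with LiveBLAzer over 2 h.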
# [6] = p53 small molecule agonists, cell-based qHTS assay with human liver microsomes: qHTS cell viability counter screen (AID 1963579); also: nearly all actives have a fitted effect of over 45% in size
# Procedure, shortened: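 Tox21 library compounds, delivered from DMSO stocks, were tested on p53RE-bla cells together with 0.5 mg/mL human liver microsomes and 0.5 mg/mL NADPH (final) over 16 h at 37 C; CellTiter-Glo luminescence served as the cytotoxicity measure.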
# [7] = p53 small molecule agonists, cell-based qHTS assay with rat liver microsomes: qHTS cell viability counter screen (AID 1963580); also: nearly all actives have a fitted effect of over 45% in size
# Procedure, shortened: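 After the beta-lactamase ratio was read, CellTiter-Glo was added to the same wells and luminescence measured at 30 min; cells had been treated 16 h at 37 C with compounds, rat liver microsomes and NADPH (0.5 mg/mL final each).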
# [8] = p53 small molecule agonists, cell-based qHTS assay: qHTS cell viability counter screen (AID 1963581); also: nearly all actives have a fitted effect of over 45% in size
# Procedure, shortened: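 Multiplexed with the reporter read, a CellTiter-Glo step (30 min, room temperature) gauges ATP-based viability of HCT-116 p53RE-bla cells after 16 h compound incubation at 37 C.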
# [9] = molecular target: 5-hydroxytryptamine receptor 2A (Homo sapiens) (UniProt P28223); assay: 5-hydroxytryptamine receptor 2A (HTR2A) small molecule antagonists, cell-based qHTS assay (AID 1963586); also: nearly all actives have a fitted effect of over 45% in size; also: potency is read from the fitted curve at half-maximal effect
# Chain of 5-hydroxytryptamine receptor 2A (Homo sapiens) (P28223 whole entry, looked up): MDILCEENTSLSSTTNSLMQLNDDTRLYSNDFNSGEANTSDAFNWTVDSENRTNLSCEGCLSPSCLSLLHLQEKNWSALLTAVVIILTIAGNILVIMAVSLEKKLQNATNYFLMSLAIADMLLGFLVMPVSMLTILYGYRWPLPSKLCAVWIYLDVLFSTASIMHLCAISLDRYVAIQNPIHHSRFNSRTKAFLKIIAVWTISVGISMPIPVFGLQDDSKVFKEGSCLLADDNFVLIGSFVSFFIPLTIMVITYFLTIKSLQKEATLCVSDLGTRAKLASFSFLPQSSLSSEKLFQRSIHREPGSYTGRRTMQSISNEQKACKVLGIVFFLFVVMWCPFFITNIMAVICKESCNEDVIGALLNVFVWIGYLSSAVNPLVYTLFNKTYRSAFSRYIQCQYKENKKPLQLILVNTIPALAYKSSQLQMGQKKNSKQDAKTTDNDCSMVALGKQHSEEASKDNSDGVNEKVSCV
# Procedure, shortened: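 CHO cells stably expressing human HTR2A were plated for 18 h at 37 C, then loaded with calcium dye for 1 h. Compounds were preincubated 5 min at room temperature before DOI (4 nM solution) was added. Kinetic fluorescence was read for 3 min.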
# [10] = molecular target: 5-hydroxytryptamine receptor 2A (Homo sapiens) (UniProt P28223); assay: 5-hydroxytryptamine receptor 2A (HTR2A) small molecule agonists, cell-based qHTS assay (AID 1963587); also: nearly all actives have a fitted effect of over 30% in size; also: potency is read from the fitted curve at half-maximal effect
# Procedure, shortened: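 CHO cells stably expressing human HTR2A, plated 18 h, loaded with calcium dye 1 h at 37 C. Agonist mode: compounds added and intracellular calcium fluorescence recorded kinetically for 2 min at 1 sec intervals.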
# [11] = molecular target: Muscarinic acetylcholine receptor M1 (Homo sapiens) (UniProt P11229); assay: Cholinergic receptor muscarinic 1 (CHRM1) small molecule antagonists, cell-based qHTS assay (AID 1963588); also: nearly all actives have a fitted effect of over 40% in size; also: potency is read from the fitted curve at half-maximal effect
# Chain of Muscarinic acetylcholine receptor M1 (Homo sapiens) (P11229 whole entry, looked up): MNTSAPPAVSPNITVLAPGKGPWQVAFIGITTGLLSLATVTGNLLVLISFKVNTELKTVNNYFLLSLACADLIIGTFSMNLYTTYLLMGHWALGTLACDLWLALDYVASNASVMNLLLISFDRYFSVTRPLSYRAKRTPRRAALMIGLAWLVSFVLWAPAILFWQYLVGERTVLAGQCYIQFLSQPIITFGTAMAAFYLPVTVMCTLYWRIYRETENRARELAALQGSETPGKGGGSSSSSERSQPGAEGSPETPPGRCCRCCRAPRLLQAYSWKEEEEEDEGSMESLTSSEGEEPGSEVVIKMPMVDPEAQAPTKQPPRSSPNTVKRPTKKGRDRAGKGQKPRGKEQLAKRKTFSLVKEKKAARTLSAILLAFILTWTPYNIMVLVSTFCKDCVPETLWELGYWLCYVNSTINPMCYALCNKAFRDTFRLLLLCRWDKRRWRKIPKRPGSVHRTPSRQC
# Procedure, shortened: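 Compounds were tested at 15 concentrations in three independent runs. Dye-loaded CHRM1-CHO cells were exposed 5 min at room temperature before stimulation by acetylcholine added at 50nM. Intracellular calcium was read kinetically on FDSS for 3 min.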
# [12] = molecular target: Muscarinic acetylcholine receptor M1 (Homo sapiens) (UniProt P11229); assay: Cholinergic receptor muscarinic 1 (CHRM1) small molecule agonists, cell-based qHTS assay (AID 1963589); also: nearly all actives have a fitted effect of over 35% in size; also: potency is read from the fitted curve at half-maximal effect
# Procedure, shortened: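 qHTS, 15-point titration, 3 independent runs: compounds pin-transferred onto dye-loaded CHRM1-CHO cells (human M1), calcium fluorescence followed every second to detect agonism.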
# [13] = cAMP Responsive Elements (CRE) small molecule agonists, cell-based qHTS assay (AID 1963590)
# Procedure, shortened: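 Quantitative HTS for CRE agonists: HEK 293T CRE-bla cells, overnight plating, 3 h compound incubation at 37 C/5% CO2, then 2 h room-temperature LiveBLAzer B/G FRET substrate loading.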
# [14] = cAMP Responsive Elements (CRE) small molecule antagonists, cell-based qHTS assay (AID 1963591; active = well fitted inhibition curve with a large enough effect in the signal ratio in the repeat runs, not every such curve was filed as active; the % refers to the signal ratio)
# Procedure, shortened: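 Fluorescence intensity from cleaved LiveBLAzer B/G substrate (2 h, room temperature) quantified CRE-bla activity in HEK 293T cells exposed 3 h to compound with 0.25 uM final NKH477.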
# [15] = molecular target: Beta-2 adrenergic receptor (Homo sapiens) (UniProt P07550); assay: Adrenergic beta2 receptor (ADRB2) small molecule antagonists, cell-based qHTS assay (AID 1963592); also: series mostly up to about 92 µM; nearly all actives have a fitted effect of over 50% in size
# Chain of Beta-2 adrenergic receptor (Homo sapiens) (P07550 whole entry, looked up): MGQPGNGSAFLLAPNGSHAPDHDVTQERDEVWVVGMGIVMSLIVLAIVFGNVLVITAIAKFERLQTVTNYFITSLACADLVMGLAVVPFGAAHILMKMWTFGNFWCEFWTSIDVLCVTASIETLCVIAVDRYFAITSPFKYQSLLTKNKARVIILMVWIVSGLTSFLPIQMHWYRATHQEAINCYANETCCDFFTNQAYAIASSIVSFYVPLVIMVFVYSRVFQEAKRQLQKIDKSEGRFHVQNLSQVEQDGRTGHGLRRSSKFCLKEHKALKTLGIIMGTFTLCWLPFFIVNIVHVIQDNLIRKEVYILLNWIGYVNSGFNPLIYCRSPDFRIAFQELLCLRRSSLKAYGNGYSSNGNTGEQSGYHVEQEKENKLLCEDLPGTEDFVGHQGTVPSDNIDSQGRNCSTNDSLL
# Procedure, shortened: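 Assay format: CHO-ADRB2 cells, 18-20hr seeding at 37C/5% CO2, then compound plus 1nM isoproterenol agonist mix for 0.5hr RT. Homogeneous time-resolved fluorescence cAMP detection after 1hr, expressed as 665/615 nm ratio.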
# [16] = molecular target: Beta-2 adrenergic receptor (Homo sapiens) (UniProt P07550); assay: Adrenergic beta2 receptor (ADRB2) small molecule agonists, cell-based qHTS assay (AID 1963593);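 also: CHO cells stably overexpressing human ADRB2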
# Procedure, shortened: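 CHO cells stably over-expressing ADRB2 were plated overnight at 37C, then dosed with compounds plus a stimulation mix containing 100uM IBMX and 25uM Ro-20-1724 for 0.5hr at room temperature. cAMP was measured by HTRF competition, 1hr.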
# [17] = molecular target: D(2) dopamine receptor (Homo sapiens) (UniProt P14416); assay: Dopamine D2 receptor (DRD2) small molecule agonists, cell-based qHTS assay (AID 1963594); also: nearly all actives have a fitted effect of over 35% in size
# Chain of D(2) dopamine receptor (Homo sapiens) (P14416 whole entry, looked up): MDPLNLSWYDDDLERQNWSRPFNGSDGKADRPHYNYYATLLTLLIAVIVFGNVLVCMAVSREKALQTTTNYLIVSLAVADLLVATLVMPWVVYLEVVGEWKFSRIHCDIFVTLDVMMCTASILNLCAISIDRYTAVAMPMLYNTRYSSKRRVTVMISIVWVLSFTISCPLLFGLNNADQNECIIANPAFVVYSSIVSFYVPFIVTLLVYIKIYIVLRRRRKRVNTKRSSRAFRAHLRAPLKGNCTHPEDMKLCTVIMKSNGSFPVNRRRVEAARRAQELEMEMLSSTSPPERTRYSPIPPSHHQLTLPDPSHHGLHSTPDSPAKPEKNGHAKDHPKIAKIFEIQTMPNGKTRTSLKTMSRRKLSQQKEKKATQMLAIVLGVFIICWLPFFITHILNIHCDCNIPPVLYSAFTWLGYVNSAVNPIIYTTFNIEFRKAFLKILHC
# Procedure, shortened: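 HEK293 cells stably expressing human DRD2, pre-treated with PDE inhibitor Ro20-1724 (0.1 mM final) and compound 10 min at room temperature, then stimulated with NKH477 (200nM […]) for 30 min. cAMP read by HTRF (665/620 nm).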
# [18] = molecular target: D(2) dopamine receptor (Homo sapiens) (UniProt P14416); assay: Dopamine D2 receptor (DRD2) small molecule antagonists, cell-based qHTS assay (AID 1963595; active = well fitted inhibition curve with a large enough effect in the signal ratio in the repeat runs, with a control signal flat; the % refers to the signal ratio; also: potency is read from the fitted curve at half-maximal effect)
# Procedure, shortened: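 Antagonism was scored as restored cAMP in HEK293-DRD2 cells. These cells were stimulated with 200 nM NKH477 and 12 nM quinpirole for 30 min at room temperature, in the presence of 0.1 mM Ro20-1724.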
# [19] = p53 small molecule agonists, cell-based qHTS assay (AID 1963582; active = well fitted activation curve with a large enough effect in the signal ratio in the repeat runs, not every such curve was filed as active; the % refers to the signal ratio)
# Procedure, shortened: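 Beta-lactamase reporter cells (p53RE-bla) treated with compounds for 16 h at 37 C; FRET substrate, 2 h, room temperature; fluorescence intensity.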
compound,measurement,setting,value
CCc1cc(C(C)(C)C)c(O)c(C(C)(C)C)c1,Potency,[1],inactive
same,Potency,[2],inactive
same,Potency,[3],inactive
same,Potency,[4],inactive
same,Potency,[5],inactive
same,Potency,[6],inactive
same,Potency,[7],inactive
same,Potency,[8],inactive
same,Potency,[9],inactive
same,Potency,[10],inactive
same,Potency,[11],inactive
same,Potency,[12],inactive
same,Potency,[13],inactive
same,Potency,[14],inactive
same,Potency,[15],inactive
same,Potency,[16],inactive
same,Potency,[17],inactive
same,Potency,[18],inactive
CCCCCCCC/C=C/CCCCCCCC1=NCCN1CCO,Potency,[1],inactive
same,Potency,[2],inactive
same,Potency,[3],inactive
same,Potency,[4],inactive
same,Potency,[5],inactive
same,Potency,[6],inactive
same,Potency,[7],inactive
same,Potency,[8],inactive
same,Potency,[19],inactive
same,Potency,[10],inactive
same,Potency,[12],inactive
same,Potency,[13],inactive
same,Potency,[15],inactive
same,Potency,[18],inactive
Cc1ccc(N=Nc2c(O)c(C(=O)O)cc3ccccc23)c(S(=O)(=O)O)c1,Potency,[1],inactive
same,Potency,[2],inactive
same,Potency,[3],inactive
same,Potency,[4],inactive
same,Potency,[5],inactive
same,Potency,[6],inactive
same,Potency,[7],inactive
same,Potency,[8],inactive
same,Potency,[9],inactive
same,Potency,[10],inactive
same,Potency,[11],inactive
same,Potency,[12],inactive
same,Potency,[14],inactive
same,Potency,[15],inactive
same,Potency,[16],inactive
same,Potency,[17],inactive
same,Potency,[18],inactive
CC(C)=CCC[C@](C)(O)[C@@H]1CC=C(C)CC1,Potency,[1],inactive
same,Potency,[2],inactive
same,Potency,[3],inactive
same,Potency,[4],inactive
same,Potency,[5],inactive
same,Potency,[6],inactive
same,Potency,[7],inactive
same,Potency,[8],inactive
same,Potency,[19],inactive
same,Potency,[9],inactive
same,Potency,[11],inactive
same,Potency,[13],inactive
same,Potency,[15],inactive
same,Potency,[16],inactive
same,Potency,[17],inactive
same,Potency,[18],inactive
O=[N+]([O-])c1ccc(NCCO)c(OCCO)c1,Potency,[1],inactive
same,Potency,[2],inactive
same,Potency,[3],inactive
same,Potency,[4],inactive
same,Potency,[5],inactive
same,Potency,[6],inactive
same,Potency,[7],inactive
same,Potency,[8],inactive
same,Potency,[19],inactive
same,Potency,[9],inactive
same,Potency,[10],inactive
same,Potency,[11],inactive
same,Potency,[12],inactive
same,Potency,[13],inactive
same,Potency,[14],inactive
same,Potency,[15],inactive
same,Potency,[17],inactive
same,Potency,[18],inactive
Cc1cc2nc3c(=O)[nH]c(=O)nc-3n(C[C@H](O)[C@H](O)[C@H](O)CO)c2cc1C,Potency,[1],17.2 µM (active) and 11.4 µM (active) and 8.27 µM (active)
same,Potency,[2],24.3 µM (active) and 22.8 µM (active)
same,Potency,[3],38.5 µM (active) and 32.2 µM (active) and 9.28 µM (active)
same,activation,[4],-6.49% [at 13.5 µM]
same,activation,[5],-5.55% [at 13.6 µM]
same,Potency,[6],inactive
same,Potency,[7],inactive
same,Potency,[8],inactive
same,Potency,[19],inactive
same,Potency,[9],inactive
same,Potency,[10],6.1 µM (active) and 16.1 µM (active) and 11.7 µM (active)
same,Potency,[11],inactive
same,Potency,[12],24.3 µM (active) and 20.3 µM (active) and 11.7 µM (active)
same,"activity change, negative = inhibition",[15],-10.6% [at 19 µM]
same,activation,[16],1.44% [at 19 µM]
OCCN1CCN(CC/C=C2/c3ccccc3Sc3ccc(C(F)(F)F)cc32)CC1,Potency,[1],inactive
same,Potency,[2],inactive
same,Potency,[3],inactive
same,Potency,[4],inactive
same,Potency,[5],inactive
same,Potency,[6],inactive
same,Potency,[7],inactive
same,Potency,[8],inactive
same,Potency,[19],inactive
same,Potency,[9],130 nM (active)
same,Potency,[11],3650 nM (active)
same,Potency,[15],inactive
same,Potency,[18],168 nM (active)
CCCN(CCc1cccs1)[C@H]1CCc2c(O)cccc2C1,Potency,[1],inactive
same,Potency,[2],inactive
same,Potency,[3],inactive
same,Potency,[4],inactive
same,Potency,[5],inactive
same,Potency,[6],inactive
same,Potency,[7],inactive
same,Potency,[8],inactive
same,Potency,[19],inactive
same,Potency,[9],365 nM (active)
same,Potency,[10],120 nM (active)
same,Potency,[11],10300 nM (active)
same,Potency,[15],inactive
same,Potency,[16],inactive
same,Potency,[18],inactive
